In the library only some 6% were active in any assay of this set; here they are far more common.
D1 potentiator: Potentiators of Human D1 Dopamine Receptor: qHTS. D(1A) dopamine receptor (Homo sapiens), P21728. HEK293 TREx D1 cells, calcium flux, dopamine EC20 potentiation. potentiation, % at 10 µM. actives 0.036% (n = 360,000). AID 504651, 2011; in the data active = potentiation above about 30%
D1 ag: Allosteric Agonists of the Human D1 Dopamine Receptor: qHTS | HEK293 T-REx D1 cells, calcium flux, agonist mode | activation, % at 2 µM | actives 1% (n = 360,000) | AID 504660, 2011; in the data active = activation above about 30%
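Agonism was scored from calcium flux recorded over 180 s (1 read/s) after pintool compound addition, following a 10-cycle baseline. Cells were inducible force-coupled HEK293 TREx D1, plated overnight at 30 C and loaded with no-wash calcium dye.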
DRD3 antagonist: qHTS of D3 Dopamine Receptor Antagonist: qHTS; AID 652054, 2013; max response, negative = inhibition, %; D(3) dopamine receptor (Homo sapiens), P35462; actives 2.5% (n = 360,000); D3R cells, DiscoveRx beta-arrestin luminescence, antagonist mode; stronger effect = lower value; in the data active = max response below about -50%; inconclusive = no clear call, values can overlap the other calls
Target sequence (P35462 whole entry, looked up): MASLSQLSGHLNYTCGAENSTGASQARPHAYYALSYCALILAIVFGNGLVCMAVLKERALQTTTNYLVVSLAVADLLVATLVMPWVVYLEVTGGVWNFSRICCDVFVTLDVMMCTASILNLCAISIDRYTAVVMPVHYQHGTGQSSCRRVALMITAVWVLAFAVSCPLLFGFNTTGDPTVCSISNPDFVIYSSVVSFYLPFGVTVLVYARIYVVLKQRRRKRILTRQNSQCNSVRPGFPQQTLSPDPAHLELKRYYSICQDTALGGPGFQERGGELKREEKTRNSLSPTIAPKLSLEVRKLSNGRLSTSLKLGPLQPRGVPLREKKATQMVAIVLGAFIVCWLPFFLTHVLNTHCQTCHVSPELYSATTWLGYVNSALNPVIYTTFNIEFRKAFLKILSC
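Cells expressing the human receptor were seeded at 1500 cells/well, incubated overnight at 37 degrees C in 5% CO2, then exposed to library compounds with dopamine controls for 90 minutes at 37 degrees C before luminescent detection.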
D3 ag: qHTS of D3 Dopamine Receptor Agonist: qHTS | D(3) dopamine receptor (Homo sapiens), P35462 | D3R DiscoveRx beta-arrestin cells, luminescence, 90 min | max activation, % | actives 0.58% (n = 410,000) | AID 652048, 2013; in the data active = max activation above about 30%
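Agonist mode: compounds and dopamine controls were applied to plated cells for 90 min at 37 degrees C after an overnight attachment at 1500 cells/well. Luminescent read-out followed 30 - 60 minutes at room temperature with DiscoveRx detection reagent.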
D1 antagonist: Antagonist of Human D 1 Dopamine Receptor: qHTS | D(1A) dopamine receptor (Homo sapiens), P21728 | AID 504652, 2011 | activity change, negative = inhibition, % at 10 µM | HEK293 TREx D1 cells, calcium flux, dopamine EC80; stronger effect = lower value | actives 3.2% (n = 360,000); in the data active = activity change below about -30%
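Tetracycline-induced HEK293 Trex D1 cells, force-coupled to calcium, dye-loaded; compounds added and read 180 s, then EC80 dopamine added and calcium flux tracked kinetically another 180 s.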
Hits are given with their value.

For CCN(CC1COc2ccccc2O1)S(=O)(=O)c1ccc(C)cc1 (stereo not drawn) the results were D1 potentiator inactive, D1 ag inactive, DRD3 antagonist inactive, D3 ag inactive and D1 antagonist -33.
Screening O=C(COC(=O)Cc1cccc(F)c1)NCCc1ccccc1 returned D1 potentiator inactive, D1 ag inactive, DRD3 antagonist inactive, D3 ag inactive and D1 antagonist -68.
O=C(N/N=C/c1ccc(OC(=O)c2ccc([N+](=O)[O-])cc2)cc1)c1cccnc1 was read as D1 potentiator inactive, D1 ag inactive, DRD3 antagonist inactive, D3 ag inactive and D1 antagonist inactive.
`COC(=O)[C@]1(Cc2ccccc2)N[C@H](CN(C)C(=O)NC(C)C)[C@@H]2C(=O)N(Cc3ccccc3)C(=O)[C@@H]21` gave DRD3 antagonist inactive and D3 ag inactive.
COc1ccc(-n2c(=O)c3ccc(C(=O)NCc4ccc(C)cc4)cc3n(Cc3cccc(Cl)c3)c2=O)cc1 was read as D1 potentiator inactive, D1 ag inactive, D3 ag inactive and D1 antagonist inactive.
For CS(=O)(=O)c1ccc2nc(NC(=O)c3ccccc3Br)sc2c1 the results were D1 potentiator inactive, D1 ag inactive, DRD3 antagonist -56, D3 ag inactive and D1 antagonist inactive.
For O=S(=O)(c1ccc(F)cc1)N(Cc1nc(-c2ccccc2)no1)C1CCCCC1 the results were D1 potentiator inactive, D1 ag inactive, D3 ag inactive and D1 antagonist inactive.
`CCOc1ccc(NC(=O)CC2C(=O)N(c3cccc(C)c3)C(=O)N2Cc2cccnc2)cc1` (stereo not drawn) gave D1 potentiator inactive, D1 ag inactive, D3 ag inactive and D1 antagonist inactive.
For COc1cc(Br)ccc1C1C(C(=O)Nc2ccc(C)cc2C)=C(C)Nc2nnnn21 (stereo not drawn) the results were D1 potentiator inactive, D1 ag inactive, D3 ag inactive and D1 antagonist inactive.
`COc1ccc(CCNC(=O)CCCn2c(=O)c3ccccc3n(CC(=O)Nc3cccc(C)c3)c2=O)cc1OC` gave D1 potentiator inactive, D1 ag inactive, D3 ag inactive and D1 antagonist inactive.
For CC(C)c1ccc(N2C(=O)/C(=C/N(C)C)SC2=S)cc1 the results were D1 potentiator inactive, D1 ag 98.7, DRD3 antagonist inactive, D3 ag inactive and D1 antagonist inactive.
`O=C(COC(=O)c1ccc2ccccc2c1)Nc1ncc(C(F)(F)F)cc1Cl` gave D1 potentiator inactive, D1 ag inactive, DRD3 antagonist inactive, D3 ag inactive and D1 antagonist inactive.
Screening CN(Cc1nccs1)C(=O)c1cc(COc2cccc3cnccc23)on1 returned D1 potentiator inactive, D1 ag inactive, DRD3 antagonist inactive, D3 ag inactive and D1 antagonist -32.
Screening CC(C)CN(CC(C)C)S(=O)(=O)N1CCC(C(=O)NCc2ccc(F)cc2)CC1 returned D1 potentiator inactive, D1 ag inactive, DRD3 antagonist inactive, D3 ag inactive and D1 antagonist -67.
For COCCN1CCc2nc(SCC(=O)Nc3ccc(C)c(Cl)c3)[nH]c(=O)c2C1 the results were D1 potentiator inactive, D1 ag inactive, D3 ag inactive and D1 antagonist inactive.
`Cc1ccc(NC(=S)N(CCCN2CCC(C)CC2)Cc2ccco2)cc1C` gave D1 potentiator inactive, D1 ag inactive, DRD3 antagonist -52, D3 ag inactive and D1 antagonist inactive.
COc1ccc(CCN(C)c2ccc(C(N)=O)cc2[N+](=O)[O-])cc1OC was read as D1 potentiator inactive, D1 ag inactive, DRD3 antagonist inactive, D3 ag inactive and D1 antagonist inactive.
CSc1nc(-c2ccccc2)c(-c2ccccc2)[nH]1 was read as D1 potentiator inactive, D1 ag inactive, DRD3 antagonist inconclusive, D3 ag inactive and D1 antagonist inactive.
For COCCNC(=O)C1(C)CCCN(Cc2ccc(C)c3ccccc23)C1 (stereo not drawn) the results were DRD3 antagonist -52 and D3 ag inactive.
`O=C1OCCN1C(=O)[C@H]1[C@H](c2ccccc2)C(c2cccc(Cl)c2)=NN1c1ccccc1` gave DRD3 antagonist inactive and D3 ag 39.
`COc1ccc(C(=O)Nc2nc3ccc(S(C)(=O)=O)cc3s2)cc1` gave D1 potentiator inactive, D1 ag inactive, DRD3 antagonist inactive, D3 ag inactive and D1 antagonist -39.

Source: PubChem (National Center for Advancing Translational Sciences (NCATS))
